Measurements taken from PubChem BioAssay.
Calls of active or inactive are those of the source.

Assays:
[1] = tested on: Plasmodium falciparum Sir2 (PF13_0152, Sir2A); experiment: pfSir2 binders on small-molecule microarrays, primary screen, biochemical, small-molecule microarray, 635 nm fluorescence (AID 1098); conditions: small-molecule microarray binding, fluorescence 635 nm; higher = more signal;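 further: score merges spot fluorescence intensity with its signal-to-noise ratio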
[2] = small-molecule microarray binders of probe aDKK1, primary screen, biochemical, biotinylated probe, 635/667 nm fluorescence (AID 1099); conditions: higher = more signal;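 further: score merges 667nm spot fluorescence with signal to noise across triplicate slides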
[3] = small-molecule microarray binders of probe aCHRDL2, primary screen, biochemical, biotinylated probe, 635/667 nm fluorescence (AID 1100); conditions: higher = more signal
[4] = splicing luciferase reporter signal modulators, primary screen, spliceosome inhibition project, cell-based, HEK293, splice +/- reporter (AID 1101); conditions: luminescence, 24 h, higher = more signal, called active from +8 up or from −8 down;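 further: HEK293 cells carrying a splicing-competent luciferase reporter gene; test concentration not given here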
[5] = molecular target: Fibroblast growth factor 10 (Homo sapiens) (UniProt O15520); experiment: FGF10 binders on small-molecule microarrays, primary screen, biochemical, small-molecule microarray, 635 nm fluorescence (AID 1102); conditions: FGF10 binding, fluorescence 635 nm, higher = more signal
Fibroblast growth factor 10 (Homo sapiens), sequence (O15520 whole entry, looked up): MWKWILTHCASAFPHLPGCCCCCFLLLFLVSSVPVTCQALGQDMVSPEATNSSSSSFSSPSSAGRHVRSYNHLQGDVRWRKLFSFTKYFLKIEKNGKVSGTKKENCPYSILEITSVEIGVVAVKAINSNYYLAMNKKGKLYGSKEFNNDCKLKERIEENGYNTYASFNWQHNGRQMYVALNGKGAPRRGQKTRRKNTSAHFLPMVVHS

[6] = tested on: glycogen synthase kinase-3 (GSK3A per assay name; protocol says GSK3B); experiment: GSK3 binders on small-molecule microarrays, primary screen, biochemical, small-molecule microarray, 635 nm fluorescence, GSK3A (AID 1103); conditions: small-molecule microarray binding, fluorescence 635 nm; higher = more signal; further: the record names both GSK3A and GSK3B
[7] = molecular target: Epidermal growth factor receptor (Homo sapiens) (UniProt P00533); experiment: EGFR binders on small-molecule microarrays, primary screen, biochemical, small-molecule microarray, 635 nm fluorescence (AID 1104); conditions: EGFR binding, higher = more signal;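 further: score merges 667 nm emission intensity with spot signal to noise over triplicate slides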
Epidermal growth factor receptor (Homo sapiens), sequence (P00533 whole entry, looked up): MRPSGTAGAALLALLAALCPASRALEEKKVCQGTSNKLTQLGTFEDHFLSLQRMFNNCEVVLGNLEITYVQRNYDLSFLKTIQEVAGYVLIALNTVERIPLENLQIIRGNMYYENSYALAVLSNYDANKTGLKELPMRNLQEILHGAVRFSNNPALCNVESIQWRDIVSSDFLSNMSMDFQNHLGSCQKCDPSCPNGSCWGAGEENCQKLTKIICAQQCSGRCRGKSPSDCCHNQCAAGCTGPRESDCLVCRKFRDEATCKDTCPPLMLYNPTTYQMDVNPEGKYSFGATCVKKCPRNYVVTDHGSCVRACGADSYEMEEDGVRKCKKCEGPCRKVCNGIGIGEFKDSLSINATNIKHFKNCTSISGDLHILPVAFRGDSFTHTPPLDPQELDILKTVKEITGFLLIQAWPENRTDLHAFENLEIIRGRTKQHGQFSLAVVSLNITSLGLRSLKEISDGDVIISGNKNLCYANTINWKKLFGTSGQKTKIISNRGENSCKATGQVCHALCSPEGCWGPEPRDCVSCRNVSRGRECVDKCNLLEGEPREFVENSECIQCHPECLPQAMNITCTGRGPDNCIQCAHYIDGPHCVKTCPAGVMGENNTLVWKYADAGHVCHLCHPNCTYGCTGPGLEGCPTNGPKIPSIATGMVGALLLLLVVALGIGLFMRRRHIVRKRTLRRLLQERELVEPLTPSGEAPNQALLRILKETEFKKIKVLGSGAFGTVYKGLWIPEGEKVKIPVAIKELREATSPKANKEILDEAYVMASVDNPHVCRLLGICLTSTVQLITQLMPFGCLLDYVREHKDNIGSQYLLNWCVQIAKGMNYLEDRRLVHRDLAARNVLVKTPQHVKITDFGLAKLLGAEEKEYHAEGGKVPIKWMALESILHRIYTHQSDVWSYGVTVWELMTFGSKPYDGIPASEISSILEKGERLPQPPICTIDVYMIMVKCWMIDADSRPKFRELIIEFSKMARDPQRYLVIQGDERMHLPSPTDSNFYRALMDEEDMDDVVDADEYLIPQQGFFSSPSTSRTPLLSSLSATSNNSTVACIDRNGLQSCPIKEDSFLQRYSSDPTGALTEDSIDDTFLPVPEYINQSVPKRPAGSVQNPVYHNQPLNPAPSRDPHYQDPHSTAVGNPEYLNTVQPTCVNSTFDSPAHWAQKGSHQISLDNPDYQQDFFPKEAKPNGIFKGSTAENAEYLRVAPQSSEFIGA

[8] = molecular target: Follistatin-related protein 3 (Homo sapiens) (UniProt O95633); experiment: FSTL3 binders on small-molecule microarrays, primary screen, biochemical, small-molecule microarray, 635 nm fluorescence (AID 1105); conditions: FSTL3 binding, higher = more signal;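 further: score merges emission near 667 nm and signal to noise per printed spot across three slides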
Follistatin-related protein 3 (Homo sapiens), sequence (O95633 whole entry, looked up): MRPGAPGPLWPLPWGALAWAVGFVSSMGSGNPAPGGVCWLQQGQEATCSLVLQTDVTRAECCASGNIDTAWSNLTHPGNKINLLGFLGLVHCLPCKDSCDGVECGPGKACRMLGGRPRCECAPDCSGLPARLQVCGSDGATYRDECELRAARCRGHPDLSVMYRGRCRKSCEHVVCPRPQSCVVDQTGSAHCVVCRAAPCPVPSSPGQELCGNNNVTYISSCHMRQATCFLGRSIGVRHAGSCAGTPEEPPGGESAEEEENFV

[9] = molecular target: Dickkopf-related protein 1 (Homo sapiens) (UniProt O94907); experiment: DKK1 binders on small-molecule microarrays, primary screen, biochemical, small-molecule microarray, 635 nm fluorescence scan (AID 1106); conditions: DKK1 binding, higher = more signal;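 further: score merges emission near 667 nm with signal to noise over three replicate slides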
Dickkopf-related protein 1 (Homo sapiens), sequence (O94907 whole entry, looked up): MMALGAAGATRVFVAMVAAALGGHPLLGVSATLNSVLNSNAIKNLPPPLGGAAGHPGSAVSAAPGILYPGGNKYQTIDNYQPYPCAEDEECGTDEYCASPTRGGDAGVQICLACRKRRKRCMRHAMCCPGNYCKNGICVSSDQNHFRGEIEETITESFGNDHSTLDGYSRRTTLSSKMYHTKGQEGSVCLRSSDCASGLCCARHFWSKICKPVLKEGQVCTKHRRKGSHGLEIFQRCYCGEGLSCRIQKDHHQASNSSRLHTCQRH

[10] = tested on: Inhibin beta A chain (activin A); experiment: INHBA (activin A) binders on microarrays, primary screen, biochemical, small-molecule microarray, 635 nm fluorescence scan (AID 1107); conditions: small-molecule microarray binding, higher = more signal;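 further: mouse activin A protein probed at 4.33 µg/mL on printed slides; score merges bound-protein fluorescence near 667 nm with spot signal-to-noise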
[11] = tested on: Human papillomavirus type 1a protein E7 (residues 44-93); experiment: HPV1a E7 fragment binders on microarrays, primary screen, biochemical, small-molecule microarray, residues 44-93, 635 nm fluorescence (AID 1108); conditions: small-molecule microarray binding, fluorescence 635 nm; higher = more signal;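 further: E7 fragment applied at 1 µg/mL in TBST for 1 h at 4 C; score combines spot fluorescence with its signal to noise ratio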
[12] = modulators of HCV replicon luciferase signal, primary screen, HCV replication inhibitor project, Huh7 cells, luciferase reporter (AID 1109); conditions: 48 h, higher = more signal;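 further: huh7 hepatoma cells harbouring a luciferase neomycin HCV replicon reporter; luciferase luminescence as measure of HCV replicon replication; test concentration not given here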
[13] = molecular target: Left-right determination factor 2 (Homo sapiens) (UniProt O00292); experiment: LEFTY2 binders on small-molecule microarrays, primary screen, biochemical, small-molecule microarray, 635 nm fluorescence scan (AID 1110); conditions: LEFTY2 binding, higher = more signal
Left-right determination factor 2 (Homo sapiens), sequence (O00292 whole entry, looked up): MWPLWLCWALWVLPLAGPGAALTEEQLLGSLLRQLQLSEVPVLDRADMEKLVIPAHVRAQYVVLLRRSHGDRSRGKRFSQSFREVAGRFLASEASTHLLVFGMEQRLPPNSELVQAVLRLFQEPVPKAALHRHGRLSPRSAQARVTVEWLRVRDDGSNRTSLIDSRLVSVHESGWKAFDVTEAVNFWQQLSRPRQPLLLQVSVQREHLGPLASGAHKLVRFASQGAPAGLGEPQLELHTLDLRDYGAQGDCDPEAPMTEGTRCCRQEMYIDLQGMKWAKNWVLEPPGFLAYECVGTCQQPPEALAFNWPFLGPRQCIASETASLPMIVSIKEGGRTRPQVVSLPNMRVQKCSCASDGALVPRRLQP

[14] = molecular target: Calmodulin-1 (Homo sapiens) (UniProt P0DP23); experiment: CALM1 binders on microarrays, EGTA buffer, profiling panel, biochemical, small-molecule microarray, Cy5-labelled CALM1 (AID 1111); conditions: Cy5-CALM1 binding fluorescence, higher = more signal;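 further: labelled calmodulin applied in Tris saline Tween buffer holding calcium plus EGTA and DTT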
[15] = molecular target: Calmodulin-1 (Homo sapiens) (UniProt P0DP23); experiment: calcium-bound CALM1 binders on microarrays, profiling panel, artefact control for SMM control-protein annotation, biochemical, small-molecule microarray, Cy5-labelled CALM1, plus calcium (AID 1112); conditions: Cy5-CALM1 binding fluorescence, higher = more signal;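 further: score merges spot fluorescence with signal to noise from triplicate slides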
[16] = small-molecule microarray binders of probe aWnt5a, primary screen, biochemical, biotinylated probe, 635/667 nm fluorescence (AID 1113); conditions: higher = more signal;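 further: score merges 667 nm fluorescence intensity with signal-to-noise per printed feature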
[17] = small-molecule microarray binders of probe aShh, primary screen, biochemical, biotinylated probe, 635/667 nm fluorescence (AID 1114); conditions: higher = more signal;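 further: probe is biotin-labelled aShh protein from a stem cell growth factor screen; measures binding of labelled protein to compounds printed on the slide; score merges feature fluorescence at 667 nm with signal-to-noise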
[18] = small-molecule microarray binders of probe aNog, primary screen, biochemical, biotinylated probe, 635/667 nm fluorescence (AID 1115); conditions: higher = more signal;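 further: probe is biotinylated aNog protein used at 0.15 µg/mL for 1 h at 4 C; z-score combines 667 nm fluorescence of each spot with its signal to noise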
[19] = molecular target: Torsin-1A-interacting protein 1 (Homo sapiens) (UniProt Q5JTV8); experiment: LAP1 binders from COS7 cell lysate, primary screen, small-molecule microarray, 635/667 nm fluorescence (AID 1116); conditions: COS7-hLAP1 lysate binding, 635 nm fluorescence, higher = more signal
Torsin-1A-interacting protein 1 (Homo sapiens), sequence (Q5JTV8 whole entry, looked up): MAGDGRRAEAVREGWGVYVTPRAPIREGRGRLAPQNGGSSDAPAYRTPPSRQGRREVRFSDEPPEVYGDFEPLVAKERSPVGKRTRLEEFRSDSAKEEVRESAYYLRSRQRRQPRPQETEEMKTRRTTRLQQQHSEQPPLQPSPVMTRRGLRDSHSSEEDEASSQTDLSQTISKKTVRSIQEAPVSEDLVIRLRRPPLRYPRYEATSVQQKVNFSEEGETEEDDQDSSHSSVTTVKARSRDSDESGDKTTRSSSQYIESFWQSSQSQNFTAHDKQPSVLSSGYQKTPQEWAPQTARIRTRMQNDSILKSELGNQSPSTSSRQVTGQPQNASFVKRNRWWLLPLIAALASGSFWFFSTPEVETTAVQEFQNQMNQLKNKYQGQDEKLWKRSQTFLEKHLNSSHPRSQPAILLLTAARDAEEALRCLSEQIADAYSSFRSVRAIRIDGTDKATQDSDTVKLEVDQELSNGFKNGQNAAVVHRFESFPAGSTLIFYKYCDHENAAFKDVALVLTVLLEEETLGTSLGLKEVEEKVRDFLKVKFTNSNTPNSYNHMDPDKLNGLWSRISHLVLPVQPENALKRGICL

[20] = molecular target: Alpha-bungarotoxin (Bungarus multicinctus) (UniProt P60615); experiment: alpha-bungarotoxin binders on microarray, profiling panel, artefact control for SMM control protein annotation, biochemical, small-molecule microarray, Alexa647 label, 635/667 nm fluorescence (AID 1117); conditions: alpha-BTX-A647 binding fluorescence, higher = more signal
Alpha-bungarotoxin (Bungarus multicinctus), sequence (P60615 whole entry, looked up): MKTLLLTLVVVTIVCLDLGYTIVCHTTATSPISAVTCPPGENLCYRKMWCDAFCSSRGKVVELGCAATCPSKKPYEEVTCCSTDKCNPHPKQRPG

Row | SMILES | composite z-score [1] | composite z-score [2] | composite z-score [3] | z-score [4] | composite z-score [5] | composite z-score [6] | composite z-score [7] | composite z-score [8] | composite z-score [9] | composite z-score [10] | composite z-score [11] | z-score [12] | composite z-score [13] | composite z-score [14] | composite z-score [15] | composite z-score [16] | composite z-score [17] | composite z-score [18] | composite z-score [19] | composite z-score [20]
1 | COC(=O)[C@H](C)NC(=O)CCC1CC(OC(=O)NCc2ccc3c(c2)OCO3)CC2(CCCC(COC(=O)NCCc3ccccc3OC)O2)O1 (stereo not given in full) | 0.417 | -0.037 | -0.24 | -0.293 (inactive) | 0.0774 | 0.0268 | -0.102 | -0.108 | -0.253 | -0.28 | 0.776 | -0.941 | 0.0048 | -0.173 | 0.351 | -0.219 | -0.206 | -0.0653 | 0.561 | 0.253
2 | O=C1CCCC=C1C(O)CCOC(c1ccccc1)(c1ccccc1)c1ccccc1 (stereo not given) | -0.0236 | -0.231 | -0.15 | -0.0834 (inactive) | 0.0203 | -0.388 | -0.0225 | -0.108 | 0.335 | 0.874 | -1 | -3.22 | 0.13 | -0.428 | -0.131 | -0.0161 | -0.366 | 0.0195 | -0.462 | -0.28
3 | C[C@@H](ON=C1[C@H]2CCn3c(=O)n(-c4ccccc4)c(=O)n3[C@H]2[C@H](O)[C@@H]2O[C@H]12)c1cn([C@@H]2COC[C@H]2O)nn1 | 0.507 | -0.235 | -0.511 | 0.413 (inactive) | 0.31 | 0.555 | 0.702 | 0.51 | 0.446 | 0.0788 | 0.361 | -2.38 | 0.698 | -0.287 | -0.568 | -0.119 | 0.0611 | 0.139 | 0.07 | 0.237
4 | COC(=O)[C@@H]1CC[C@H](C)[C@@H](c2ccc(C)cc2)N1C(=O)c1ccc(C=NOC[C@@H](C)[C@H](OCc2ccccc2)C(C)C)cc1 | 0.854 | 0.0975 | -0.233 | -1.12 (inactive) | 0.532 | 1.16 | 0.814 | 0.804 | 0.414 | -0.182 | 1.09 | -0.989 | 0.583 | -0.0027 | -0.607 | -0.0276 | -0.0553 | -0.302 | 1.27 | 1.25
5 | Cc1ccc(S(=O)(=O)n2c3ccccc3c3nnc(C(=O)c4ccccc4)nc32)cc1 | -0.0568 | -0.153 | -0.22 | -1.04 (inactive) | 0.328 | 0.0643 | 0.494 | 0.511 | 0.563 | 0.546 | -0.463 | 3.59 | 0.563 | -0.357 | -0.367 | 0.0491 | -0.332 | -0.0926 | 0.302 | -0.306
6 | O=C1C2=CC[C@H]3C(=O)N(c4cccc(Oc5ccccc5)c4)C(=O)[C@H]3[C@H]2[C@H](O)[C@@H]2O[C@H]12 | 0.237 | -0.372 | -0.37 | 14.7 (active) | 0.635 | 0.393 | 0.299 | 0.666 | 0.655 | -0.0639 | 0.792 | -4.64 | 0.516 | 0.0194 | -0.32 | -0.157 | -0.273 | -0.224 | 0.257 | 0.281
7 | CCOC(=O)[C@H](CC(C)C)NC(=O)CCC1CC(OC(=O)NCc2ccc3c(c2)OCO3)CC2(CCCC(COC(=O)NCc3cccc(C(F)(F)F)c3)O2)O1 (stereo not given in full) | 0.15 | -0.229 | -0.031 | -0.235 (inactive) | 0.418 | -0.319 | 0.242 | 0.395 | 0.355 | 0.348 | 0.323 | -1.44 | 0.227 | 0.0753 | -0.259 | -0.148 | -0.138 | -0.316 | -0.0298 | 0.111
8 | COc1cc(O)c(C(=O)C=Cc2ccc3c(c2)OCO3)c(OC)c1 | 0.188 | -0.323 | -0.379 | -0.00405 (inactive) | 0.772 | -0.729 | -0.229 | -0.0642 | 0.115 | 0.551 | -2.33 | -1.53 | -0.143 | 0.283 | -0.582 | 0.0438 | -0.332 | -0.219 | -0.289 | 0.825
9 | COC(=O)CC=C[C@H](C)[C@@H](OCc1cccc(Br)c1)[C@@H](C)[C@H](OC)C1CCCCC1 | 0.242 | -0.462 | -0.233 | -0.256 (inactive) | -0.0117 | -1.16 | 0.153 | -0.449 | 0.515 | 1.34 | -0.835 | -0.291 | 0.388 | -0.893 | -1.07 | -0.0944 | -0.282 | -0.449 | -0.343 | -0.308
10 | CC(C)CCN1CCc2nc(COc3ccccc3)c3c(c2C1)CO[C@@H](C)C3 | 0.605 | 0.179 | 0.844 | 0.893 (inactive) | -0.185 | -0.113 | -0.0715 | -0.204 | -0.471 | 0.71 | 0.25 | 0.911 | 0.0637 | 0.683 | 0.0677 | -0.118 | 0.0796 | 0.15 | 0.686 | 0.221
11 | CO[C@@H]1COC(=O)[C@H](CCSC)NC(=O)CC=C[C@@H](C)COC(=O)CCC[C@H]1C | 0.919 | -0.374 | -1.25 | -0.433 (inactive) | 0.399 | 1.26 | 1.03 | 1.03 | 2.36 | -1.51 | -1.18 | -0.346 | 1.65 | -1.94 | -2.51 | -0.175 | -0.214 | -0.472 | 0.813 | -0.354
